High-throughput results: PubChem, several laboratories
EBV gp42 block – blocks Epstein-Barr virus glycoprotein 42 binding; inhibition, % (tested at 21.74 µM); 220,000 tested, 0.42% active; AID 1085; Q1HVG2; Fluorescence polarization binding assay, mP read-out; in the data active = inhibition above about 50%
MCL1 BIM primary – disrupts human MCL1 binding to BIM-BH3 peptide | Q07820 | GST-MCL1 / FITC-Bim-BH3 fluorescence polarization | inhibition, % at 10.9 µM | 320,000 tested, 0.68% active | AID 2057;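 active = inhibition above the mean inhibition of all tested compounds plus 3 SD, set per campaign, cut at about 40% in these data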;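 note: 0% = DMSO wells and 100% = unlabeled Bim-BH3 peptide control; higher means more loss of mP so more displacement of Bim peptide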
Target sequence (Q07820 whole entry, looked up): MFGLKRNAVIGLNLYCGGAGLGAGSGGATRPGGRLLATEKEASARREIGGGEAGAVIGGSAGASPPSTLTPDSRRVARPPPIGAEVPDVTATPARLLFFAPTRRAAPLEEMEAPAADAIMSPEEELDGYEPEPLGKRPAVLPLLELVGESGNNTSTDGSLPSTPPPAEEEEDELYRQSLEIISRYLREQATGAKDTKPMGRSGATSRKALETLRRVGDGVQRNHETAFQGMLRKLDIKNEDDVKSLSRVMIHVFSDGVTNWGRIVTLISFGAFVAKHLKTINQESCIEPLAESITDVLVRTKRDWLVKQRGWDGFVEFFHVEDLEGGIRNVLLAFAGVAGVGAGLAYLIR
GLD-1 TGE inh – GLD-1-TGE RNA interaction inhibition (C. elegans). 320,000 tested, 0.44% active. purified GLD-1 + fluorescein TGE RNA, fluorescence polarization. inhibition, % at 5.96 µM;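 active = percent inhibition above a per-plate cutoff, the plate mean of test compounds plus 3 SD, cut at about 30% in these data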;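 note: 0% = DMSO wells with GLD-1 and probe and 100% = wells lacking GLD-1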
Bcl-xL primary – Bcl-xL (human) inhibition; Q07817; GST-Bcl-xL / FITC-Bim BH3 peptide fluorescence polarization; inhibition, % at 10.9 µM; 320,000 tested, 0.7% active;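 active = inhibition above the mean of all tested compounds plus 3 SD, cutoff set per campaign, cut at about 30% in these data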;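 note: 0% = DMSO wells and 100% = unlabeled Bim-BH3 peptide competitor; inhibitors lower millipolarization by displacing the labeled peptide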
Target sequence (Q07817 whole entry, looked up): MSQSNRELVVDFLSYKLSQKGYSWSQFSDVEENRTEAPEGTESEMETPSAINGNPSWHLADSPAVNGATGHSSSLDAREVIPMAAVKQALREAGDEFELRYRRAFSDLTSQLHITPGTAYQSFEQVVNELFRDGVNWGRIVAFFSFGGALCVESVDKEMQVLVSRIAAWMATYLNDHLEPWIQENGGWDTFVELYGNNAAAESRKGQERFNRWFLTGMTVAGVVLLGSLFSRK
MEX-5 binding – C. elegans MEX-5 TCR-2 RNA binding activity. MEX-5/FITC-TCR2 RNA binding, fluorescence polarization; active compounds read low. activity score (negative = inhibition of binding), % at 10 µM. 300,000 tested, 0.38% active;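 active = inhibition past about -25% in most replicates, and total fluorescence under double the plate's negative control median, limit read from the data; inconclusive = replicates evenly split on the limit, or fluorescence at least double controls; inactive = too little inhibition in most replicates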;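 note: 0% = DMSO and -100% = 5 µM competing unlabeled TCR2 RNA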
eLon inh – inhibitors of E. coli Lon protease; inhibition, % at 7.94 µM; AID 602123; 360,000 tested, 0.42% active; purified E. coli Lon protease, fluorescence polarization; P0A9M0; in the data active = inhibition above about 13%, passing the limit was not always enough;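 note: 0% = enzyme with probe and DMSO and 100% = no enzyme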
Bcl-xL conf – counter-screen for MCL1 inhibitors: confirmation of human Bcl-xL inhibitors; shares compounds with MCL1 BIM primary; GST-Bcl-xL / FITC-Bim BH3 peptide FP binding; inhibition, % at 10.9 µM; 1,700 tested, 54% active;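 active = inhibition above a cutoff equal to the mean inhibition of all tested compounds plus 3 SD, cut at about 30% in these data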;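 note: 0% = DMSO wells and 100% = unlabeled Bim BH3 control peptide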
MCL1 BIM confirm – MCL1-BIM-BH3 interaction inhibition, confirmation; shares compounds with MCL1 BIM primary; GST-MCL1 / FITC-Bim-BH3 fluorescence polarization; inhibition, % at 10.9 µM; 1,700 tested, 61% active; AID 2168;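 active = inhibition above the average of all tested compounds plus 3 SD, cut at about 40% in these data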;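 note: 0% = DMSO wells and 100% = unlabeled Bim-BH3 control peptide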
GLD1 RNA confirm – confirmation of C. elegans GLD-1 TGE RNA binding inhibitors. AID 2459. 550 tested, 10% active. GLD-1/FL-TGE RNA fluorescence polarization, biochemical. inhibition, % at 5.96 µM. shares compounds with GLD-1 TGE inh;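 active = average inhibition across triplicates above the hit cutoff set in the primary screen, cut at about 32% in these data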;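 note: 0% = GLD-1 with RNA probe and DMSO and 100% = wells lacking GLD-1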
eLon confirm – E. coli Lon inhibition confirmation; shares compounds with eLon inh; purified E. coli Lon, fluorescence polarization; inhibition, % at 7.94 µM; 1,400 tested, 31% active; in the data active = inhibition above about 16%;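 note: 0% = enzyme with probe and DMSO and 100% = no enzyme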
The depositor's hits bear a star; ? = inconclusive; . = no result shown; + = active, no number; ! = repeats disagree. Only some compounds are listed: those with a hit (about 1.4% of all), similar ones and a draw of the others.

SMILES	EBV gp42 block	MCL1 BIM primary	GLD-1 TGE inh	Bcl-xL primary	MEX-5 binding	eLon inh	eLon confirm	others
NC(Cc1cc(O)c(O)cc1O)C(=O)O (stereo not given)	.	95*	13	67*	.	.	.	Bcl-xL conf=55*;MCL1 BIM confirm=96*
CN1C[C@H](CO)C=C2c3cccc4[nH]cc(c34)C[C@H]21	58*	79*	64*	70*	?	84*	7	Bcl-xL conf=65*;MCL1 BIM confirm=87*;GLD1 RNA confirm=17
O=[N+]([O-])c1ccc(N(CCO)CCO)c2c1no[n+]2[O-]	.	.	.	.	.	66*	31*
COC(=O)C1=C(c2ccc(-c3ccccc3)c(F)c2)C[C@@H]2CC[C@H]1N2C(=O)NCCCOC(C)C	.	-1	-2	4	.	4	.
Nc1c2c(nc3ccccc13)CCN(Cc1ccccc1)C2	.	+	97*	167*	-3	198*	2	Bcl-xL conf=72*;MCL1 BIM confirm=101*
O=C(O)CC[N+](=O)[O-]	.	9	3	5	0	-5	.
CNS(=O)(=O)c1ccc(N=Cc2c(O)n(-c3ccc(C)cc3)c(=O)[nH]c2=O)cc1	-13	-8	-19	-11	2	-49	.
CC1=NCCc2c1[nH]c1cc(O)ccc21	.	+	+	+	.	+	+	Bcl-xL conf=+;MCL1 BIM confirm=+
O=c1[nH]c(=S)n(-c2ccc(Cl)cc2)c(O)c1C=Nc1ccc(N2CCOCC2)cc1	45	+	-21	166*	-41*	-38	.	Bcl-xL conf=185*;MCL1 BIM confirm=+
O=C(CCNC(=O)N1C[C@H]2C[C@@H](C1)c1cccc(=O)n1C2)Nc1cccc(Cl)c1	.	10	7	5	3	-5	.
Nc1cc2nc3ccccc3nc2cc1N	179*	140*	36*	96*	?	6	.	Bcl-xL conf=+;MCL1 BIM confirm=+;GLD1 RNA confirm=61*
COc1ccc(CN2C(=O)NC(=O)/C(=C/c3ccc([N+](=O)[O-])s3)C2=O)cc1	6	26	-10	22	-1	-215	.
CN1CCN(c2ccc([N+](=O)[O-])c3no[n+]([O-])c23)CC1	141*	+	141*	197*	-60*	131*	102*	Bcl-xL conf=149*;MCL1 BIM confirm=180*
CCN1/C(=C/C=C/C2=[N+](CC)c3ccccc3C2(C)C)C(C)(C)c2ccccc21	.	.	.	.	.	+	+
COc1ccc2c(c1)NP(=S)(c1ccccc1)N2C (stereo not given)	.	.	.	.	.	53*	3
CNc1ccc2nc3ccccc3[n+](C)c2c1	.	185*	30	147*	-42*	95*	106*	Bcl-xL conf=118*;MCL1 BIM confirm=169*
COc1ccc(N2C(=O)/C(=C/c3ccc(C)o3)C(=O)NC2=S)cc1	.	.	.	.	-7	-22	.
Nc1c(C(=O)NCC2CCCO2)c2nc3ccccc3nc2n1Cc1ccco1 (stereo not given)	-4	58*	35*	57*	-1	-41	.	Bcl-xL conf=7;MCL1 BIM confirm=3
CN1CC[C@@]2(C)c3cc(O)ccc3N(C)C2O1 (stereo not given in full)	.	21	39*	26	-4	20	.	GLD1 RNA confirm=2
CC(C)COC(=O)N1Cc2ccccc2-n2nncc2C1	.	.	.	.	.	1	.
Cc1ccc2cc(C=C(C#N)C#N)c(Cl)nc2c1	30	+	167*	196*	?	164*	83*	Bcl-xL conf=-118;MCL1 BIM confirm=-202
O=c1[nH]c(=S)[nH]c(O)c1/C=C1/C=c2ccccc2=N1	.	92*	-16	68*	0	-19	.	Bcl-xL conf=135*;MCL1 BIM confirm=170*
CCOc1cc(C=C2C(=O)NC(=S)NC2=O)ccc1O	.	.	.	.	.	-10	.
O=c1[nH]c(O)c(/C=C2\C=Nc3ccc(OCc4ccccc4)cc32)c(=O)[nH]1	.	188*	46*	167*	?	27*	30*	Bcl-xL conf=126*;MCL1 BIM confirm=153*
CN1C(=O)C(=Cc2cn(CC(=O)N3CCCC3)c3ccccc23)C(=O)N(C)C1=O	.	-8	-5	0	?	-25	.
SMILES	EBV gp42 block	MCL1 BIM primary	GLD-1 TGE inh	Bcl-xL primary	MEX-5 binding	eLon inh	eLon confirm	others
CCOc1ccc(-n2c(O)c(/C=C3\C=Nc4ccccc43)c(=O)[nH]c2=O)cc1	.	79*	-23	78*	-13	-77	.	Bcl-xL conf=6;MCL1 BIM confirm=-8
Cc1cc(/C=C2/C(=O)NC(=O)N(c3ccccc3)C2=O)c(C)n1-c1ccc(F)cc1	.	-2	1	-4	-9	-17	.
CN(C)CCN(C(=O)COc1ccc(Cl)cc1)c1nc2cc3c(cc2s1)OCO3	.	7	-2	2	-3	6	.
COc1ccc2cc(C(=O)C3CCCN(C4CCOCC4)C3)ccc2c1 (stereo not given)	-10	8	-5	7	1	103*	-1
CSc1nnc(OC(=O)N(C)C)n1-c1ccc(Cl)cc1	-11	7	6	3	1	4	.
COc1ccc2c3c1OC1C(=O)CC[C@@]4(O)[C@@H](C2)N(CC2CC2)CC[C@]314 (stereo not given in full)	.	.	1	.	.	-11	.
CC(=NCCC1=CCCCC1)c1c(O)n(C)c(=O)n(C)c1=O	2	0	7	2	1	-3	.
CCOC(=O)c1cc(C(O)(C(=O)OC)C(F)(F)F)c(/N=C/N(C)C)o1 (stereo not given)	-16	4	-1	5	0	-2	.
CC1CC2(C)C(=CC1=O)CCC1C3CCC(C)(O)C3(C)CC3OC312 (stereo not given)	.	.	.	.	.	0	.
CC(C)(C#CCCCCC#CC(C)(C)[N+](C)(C)C)[N+](C)(C)C	-49	-28	-1	-13	-1	.	.
O=C1NC(=O)N(c2ccccc2)C(=O)/C1=C/c1ccc(Sc2ccccc2)o1	-59	15	-6	8	1	-33	.
CC(=O)N(C)CC#CCN1CCCC(CO)C1 (stereo not given)	.	1	-3	6	3	20	.
